This is an account of results in PubChem BioAssay.

The assay relates to XIP peptide (Xip251-270). Description: small-molecule binders of XIP peptide, primary screen, biochemical, small-molecule microarray, fluorescence 635/667 nm, 0.5 µg/mL protein (AID 1183). To be noted: small-molecule microarray binding, fluorescence 635 nm; higher = more signal.
`COc1cc2c(cc1O)C(C1CC1)N(Cc1cccc(OC(F)(F)F)c1)CC2` (stereo not given): the composite z-score came out at 0.651.

For the molecule `C=CC[C@]1(C(=O)N2CCOCC2)COC(c2ccc(OCCCO)cc2)=N1`, the composite z-score turned out to be 0.879.

As to `C=CC[C@]1(C(=O)N2CCCCC2)N=C(c2ccc(OCCCO)cc2)O[C@H]1c1ccccc1CN=[N+]=[N-]`, the composite z-score was 0.652.

As to `COc1ccc(CCNC(=O)[C@@]2(Sc3ccc(C)cc3)CC(=O)N(Cc3ccccc3C(F)(F)F)[C@@H]2c2ccc(CO)cc2I)cc1`, the composite z-score was 0.853.

For the molecule `O=C1N(CCS(=O)(=O)c2ccccc2)c2ccccc2[C@H]2OC(c3ccc(OCCCO)cc3)=N[C@@]12Cc1ccccc1`, the composite z-score turned out to be 0.832.

In the case of `CCCCC[C@H]1OC[C@@]23C=C(Br)[C@@H](CC12)[C@@]1(CO1)C3=O` (stereo not given in full), the composite z-score was -0.332.

Turning to `COC(=O)[C@@]1(Cc2ccc(OC)cc2)[C@H]2c3cc(C(=O)N(C)C)n(Cc4ccc(OC(F)(F)F)cc4)c3C[C@H]2CN1C(=O)c1ccccc1`, the composite z-score is 0.112.

`CCC#CCN(Cc1ccccc1Br)[C@H](/C=C/C1CC1)[C@@H](O)Cc1ccccc1`: the composite z-score worked out at 0.0059.

`CC[C@@H]1O[Si](C(C)C)(C(C)C)c2c1cc(-c1cc(C)c(OC)c(C)c1)nc2-c1ccc(Oc2ccccc2)cc1`: the composite z-score was -0.22.

As to `CCCNC(=O)[C@@]1(C)c2ccccc2C(=O)N(c2ccc(C)cn2)[C@H]1c1ccc(CO)cc1`, the composite z-score is 0.386.

As for `[N-]=[N+]=Nc1ccccc1[C@@H]1OC(c2ccc(OCCCO)cc2)=N[C@]1(Cc1ccccc1)C(=O)N1CCCCC1`, the composite z-score is 0.806.

Consider `COc1ccc([Si](C)(C)[C@@H]2[C@@H](CCO)O[C@]3(C(=O)N(Cc4ccccc4)c4ccc(N5C(=O)c6cccc7cccc5c67)cc43)[C@H]2C)cc1`, for which the composite z-score stood at 0.541.

For `COc1cccc(C)c1NC(=O)O[C@H]1[C@H](OC(=O)Nc2ccc3c(c2)OCO3)[C@@H](OC(=O)Nc2ccc3c(c2)OCO3)[C@@H](OC)O[C@@H]1CO`, the composite z-score was -0.0963.

Consider `Cc1cc(C)c(C(O)C2C=CC3C(=O)N(c4ccccc4)C(=O)C3N2Nc2ccccc2F)c(C)c1` (stereo not given), for which the composite z-score was 0.863.

For the molecule `CCCC1(C(=O)OC)C=C2C(=C(C)C(=O)C2C)CN1` (stereo not given), the composite z-score was -0.527.

As for `O=C(NCCN1CCOCC1)[C@@H]1c2ccccc2C(=O)N(Cc2ccccc2Cl)[C@H]1c1ccc(CO)cc1`, the composite z-score is -0.209.

With `C=C(/C(=C/C[C@H](OC(C)=O)c1ccc(CO)o1)c1cnc2ccccc2c1)C(C)C`, the composite z-score was 0.769.

Consider `CCOC(=O)C[C@H]1[C@H](OC(=O)Cc2ccc3c(c2)OCO3)[C@@H](NC(=O)c2ccc3ccccc3n2)c2cc(OCCCO)ccc2N1C(=O)c1ccc2ccccc2n1`, for which the composite z-score is 0.66.

`[N-]=[N+]=Nc1ccccc1C[C@]1(C(=O)NCCN2CCOCC2)COC(c2ccc(OCCCO)cc2)=N1`: the composite z-score came out at 0.256.

Turning to `COc1ccc(CCNC(=O)[C@@H]2c3ccccc3C(=O)N(C3CCCCC3)[C@H]2c2ccc(CO)cc2)cc1`, the composite z-score came out at 0.658.

In the case of `COCCOC(=O)N1C(=O)[C@@]2(c3ccccc31)[C@H](C(=O)NC[C@H](O)c1ccccc1)[C@H]1C(=O)O[C@H](c3ccccc3)[C@H](c3ccccc3)N1[C@@H]2c1ccc(O)cc1`, the composite z-score was 0.819.

As to `COC(=O)[C@]1(CCS(=O)(=O)c2ccccc2)N=C(c2ccc(OCCCO)cc2)O[C@@H]1c1ccccc1N=[N+]=[N-]`, the composite z-score was 0.836.

As for `CC(C)C(CO)N1C(=O)[C@@H]2C3C(=O)OCCC/C=C\[C@H]3OC23C=CCN(c2ccc4ccccc4c2)C(=O)[C@@H]13` (stereo not given in full), the composite z-score was 0.0118.

For the molecule `CN1C2C=C(CCCO)C(C3C(=O)N(C(N)=O)C(=O)C32)C1C1CC1` (stereo not given), the composite z-score was -0.0081.

Consider `NCCCCCNC(=O)[C@@H]1C[C@@H]2C(=O)N[C@@H](CCCCN)C(=O)N2[C@@H]1c1ccc(O)cc1`, for which the composite z-score amounted to 0.827.

In the case of `CCCCCC1=C2CNC(C)(C(=O)OC)C=C2C(C)C1=O` (stereo not given), the composite z-score is -0.513.

Take `COc1ccc(CCNC(=O)[C@@]2(c3ccc([N+](=O)[O-])cc3)CC(=O)N(C3CCCCC3)[C@@H]2c2ccc(CO)cc2)cc1`: the composite z-score turned out to be 0.662.

For `COCCOC(=O)N1C(=O)[C@@]2(c3cc(C#CCC(C(=O)OC)C(=O)OC)ccc31)[C@H](c1ccc(OCCO)cc1)N1[C@H](c3ccccc3)[C@H](c3ccccc3)OC(=O)[C@H]1[C@@H]2C(=O)N1CCc2cc(OC)c(OC)cc2C1`, the composite z-score was determined as 0.727.

Take `O=C(c1ccccc1)N1C(=O)[C@]2(Cc3ccccc31)N=C(c1ccc(OCCCO)cc1)O[C@@H]2c1ccccc1`: the composite z-score came to 0.387.

Consider `COc1ccc([Si](C)(C)[C@@H]2[C@@H](CCO)O[C@]3(C(=O)N(Cc4ccccc4)c4ccc(N5CCOC5=O)cc43)[C@H]2C)cc1`, for which the composite z-score was found to be 0.869.
